High-throughput results as filed in PubChem.
Pf growth 96h = inhibits malaria parasite growth, 96 h. P. falciparum luciferase reporter growth, 96 h. Potency, µM (series often up to 28.7 µM), without a hit: at the top dose activity change, negative = inhibition, actives largely listed as inhibitors. hit rate 6.9% among 320,000. AID 504834; also: % is scaled to controls: 0 for no effect and ±100 for the full control effect
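Infected RBCs, 2% Hct / 0.05% parasitemia final; luciferase-reporter P. falciparum; cpd 96 h, 37 C, 5% CO2; luciferase detection reagent; luminescence.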
Sm TGR block = inhibitors of Schistosoma mansoni thioredoxin glutathione reductase; purified TGR, DTNB reduction, TNB absorbance 405 nm; Potency, µM (top dose mostly 114 µM), inactives show at the top dose activity change, negative = inhibition, usual class: inhibitors; hit rate 3% among 360,000; AID 485364; also: % is scaled to controls: 0 for no effect and ±100 for the full control effect; nearly all actives have a fitted effect of over 60% in size
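Kinetic colorimetric format: TGR-catalysed, NADPH-driven DTNB reduction monitored via TNB absorbance. Enzyme dispensed at 20 nM; compound exposure 15 min at room temperature before reaction start.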
SARS PLP yeast = inhibitors of SARS-CoV papain-like protease in yeast; S. cerevisiae expressing SARS-CoV PLpro, growth rescue; hit rate 0.19% among 330,000; Potency, µM (doses to about 32.9 µM), for the others: at the highest dose activity, positive = growth rescue, most hits filed as activators; calls by dose curve; also: 0% is about no effect; nearly all actives have a fitted effect of over 55% in size
Pf growth 48h = P. falciparum growth inhibition at 48 hours (one generation). P. falciparum luciferase growth in erythrocytes, 48 h. Potency, µM (top dose mostly 28.7 µM), for the others: at the highest dose activity change, negative = inhibition, most hits filed as inhibitors. hit rate 5.9% among 310,000; also: % is scaled to controls: 0 for no effect and ±100 for the full control effect
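Luciferase-expressing P. falciparum in infected erythrocytes (2% hematocrit, 0.1% parasitemia final) in RPMI 1640/0.5% Albumax were exposed to compound for 48 hours at 37 C, 5% CO2; growth read as luminescence.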
* hit, by the source's call. Shown are actives, neighbours in structure and some others; about 12% of the full set was active somewhere. Unless noted, calls follow the shape of the dose curve; as a rule, active = well fitted curve in the direction sought with a large enough effect; inconclusive = small, poorly fitted or top-dose-only effect, or another doubt; inactive = no such curve, though single readings can be large; an effect the other way counts as inactive or inconclusive. Potency is read from the fitted curve at half-maximal effect.

For Cc1cccc(CCNC(=O)C2CCCN(c3ncnc4c3nc3n4CCCCC3)C2)c1 (stereo unspecified) the results were Pf growth 96h 12µM*, Sm TGR block -2%, SARS PLP yeast 3% and Pf growth 48h inconclusive.
For CC(C)N=C(N)N=C(N)Nc1ccc(Cl)cc1 the results were Pf growth 96h 0.33µM*, Sm TGR block -20% and Pf growth 48h 1.2µM*.
For O=c1[nH]c(=O)n(CCC2=CCCCC2)c(O)c1/C=N/Nc1ccccc1 the results were Pf growth 96h -29%, Sm TGR block inconclusive, SARS PLP yeast -2% and Pf growth 48h 1%.
Screening COc1ccccc1CNC(=O)C(CC(C)C)NS(=O)(=O)c1ccc2c(c1)oc(=O)n2C (stereo unspecified) returned Pf growth 96h -33%, Sm TGR block 0% and SARS PLP yeast 9%.
For CC(C)CC(=O)NC(NC(=S)Nc1ccccc1)C(Cl)(Cl)Cl (stereo unspecified) the results were Pf growth 96h 3%, Sm TGR block -1%, SARS PLP yeast -4% and Pf growth 48h 13µM*.
Cc1ccccc1Cn1c(=O)n(CCC(=O)NCc2ccco2)c(=O)c2sccc21 was read as Sm TGR block -1%.
For O=C1CCCc2cc(S(=O)(=O)N3CCCC(C(=O)NCc4ccccc4Cl)C3)ccc2N1 (stereo unspecified) the results were Sm TGR block 9%.
For Cc1ccc(-n2nc3c(c2NC(=O)c2ccc4c(c2)OCO4)CS(=O)(=O)C3)c(C)c1 the results were Pf growth 96h 12µM*, Sm TGR block -2%, SARS PLP yeast 4% and Pf growth 48h -2%.
For CCN(C(=O)COC(=O)c1ccc(C=O)cc1)c1c(N)n(Cc2ccccc2)c(=O)[nH]c1=O the results were Pf growth 96h inconclusive, Sm TGR block -13%, SARS PLP yeast 5% and Pf growth 48h -5%.
For COc1ccc2nc3c(cc2c1)c(NC(=O)CC(C)C)nn3CC(C)C the results were Pf growth 96h inconclusive, Sm TGR block 2%, SARS PLP yeast -3% and Pf growth 48h 5.2µM*.
`COc1ccccc1-c1oc2ccccc2c1-c1ccc2cc[nH]c2c1` gave Pf growth 96h inconclusive, Sm TGR block inconclusive, SARS PLP yeast 1% and Pf growth 48h 2.1µM*.
Screening Cc1ccccc1C(N)c1ccncc1 (stereo unspecified) returned Pf growth 96h 5.9µM*, Sm TGR block inconclusive, SARS PLP yeast 13% and Pf growth 48h 31%.
`COc1ccc(Cn2nnnc2C(CC(C)C)N2CCN(c3ccccc3)CC2)cc1` (stereo unspecified) gave Pf growth 96h 12%, Sm TGR block 1%, SARS PLP yeast -21% and Pf growth 48h 7.4µM*.
For COc1ccc(C(=O)N2CCc3cc(OC)c(OC)cc3C2c2cccc([N+](=O)[O-])c2)cc1OC (stereo unspecified) the results were Pf growth 96h inconclusive, Sm TGR block -2%, SARS PLP yeast 7% and Pf growth 48h 13µM*.
For COc1ccccc1Nc1nc(-c2ccc(F)cc2)c2c(n1)-c1ccccc1OC2 the results were Sm TGR block 6%.
COc1ccc([C@H]2[C@H](C(=O)OC(C)(C)C)N3N=Cc4ccccc4C3C23C(=O)c2ccccc2C3=O)c(OC)c1 (stereo partly specified) was read as Pf growth 96h 1µM*, Sm TGR block -16%, SARS PLP yeast 17% and Pf growth 48h 2.9µM*.
COc1ccc(N2CCN(C(=O)CCCOc3cc(=O)n(C)c4ccccc34)CC2)cc1 was read as Pf growth 96h 12µM*, Sm TGR block -12%, SARS PLP yeast 7% and Pf growth 48h inconclusive.
`C=CCn1c(SCCCCCC)nc(O)cc1=O` gave Pf growth 96h 6.6µM*, Sm TGR block 3%, SARS PLP yeast -13% and Pf growth 48h -6%.
For Cc1cccc(N2CCN(C(=O)C3CC(=O)N(c4ccc5c(c4)OCCO5)C3)CC2C)c1 (stereo unspecified) the results were Pf growth 96h -11%, Sm TGR block 45µM*, SARS PLP yeast 6% and Pf growth 48h -29%.
CC(C)NC(=O)N(C)C[C@H]1Oc2c(NC(=O)C3CC3)cccc2C(=O)N([C@H](C)CO)C[C@@H]1C was read as SARS PLP yeast -4%.
`CC(C)(C)C(=O)[C@H]1[C@H](c2ccccc2)[C@@]2(N=C(c3ccccc3)OC2=O)C2c3ccccc3C=NN21` (stereo partly specified) gave Pf growth 96h inconclusive, Sm TGR block -31%, SARS PLP yeast -10% and Pf growth 48h inconclusive.
O=[N+]([O-])c1cccc(-c2nnc(-c3ccccc3)o2)c1 was read as Pf growth 96h 11%, SARS PLP yeast 0% and Pf growth 48h 89%.
`COCCn1c(SCC(=O)c2ccc3c(c2)OCCO3)nnc1-c1ccoc1C` gave Sm TGR block 28µM*, SARS PLP yeast 6% and Pf growth 48h inconclusive.
For COc1ccc(N(C(=O)c2cnccn2)C(C(=O)NC2CCCCC2)c2ccccc2)cc1 (stereo unspecified) the results were Pf growth 96h -14%, Sm TGR block -13%, SARS PLP yeast 1% and Pf growth 48h -16%.
Screening Cc1ccc(NC(=O)Cn2cc3c(n2)CCC(C)C3)cc1C (stereo unspecified) returned Sm TGR block 0%.
For CN(C[C@H](Cc1ccccc1)N(C[C@H](c1ccccc1)N(CCc1ccccc1)N=O)N=O)N=O the results were Pf growth 96h 13µM*, Sm TGR block 13µM*, SARS PLP yeast 1% and Pf growth 48h inconclusive.
For Cc1nn(C(=O)c2cccc([N+](=O)[O-])c2C)c(C)c1S(=O)(=O)N1CCOCC1 the results were Sm TGR block -5%.
COc1ccc(C(=O)N2CCc3cc(OC)c(OC)cc3C2c2ccc(OC)c(OC)c2)cc1 (stereo unspecified) was read as Pf growth 96h inconclusive, Sm TGR block 14%, SARS PLP yeast -5% and Pf growth 48h inconclusive.
COCCn1c(SCC(=O)c2cccc(OC)c2)nnc1-c1ccco1 was read as Pf growth 96h 13µM*, Sm TGR block -32%, SARS PLP yeast 2% and Pf growth 48h 13%.
Screening CC1CN=C(Nc2ccccc2)S1 (stereo unspecified) returned Pf growth 96h 54%, Sm TGR block 3%, SARS PLP yeast 6% and Pf growth 48h 5%.
Screening CCn1cc(C(=O)N2CCN(c3ccccc3F)CC2)c(=O)c2cc(S(=O)(=O)N(C)C)ccc21 returned Sm TGR block 7%.
COc1ccccc1C(=O)NC(CCSC)C(=O)NCCCn1nc(C)cc1C (stereo unspecified) was read as Pf growth 96h 6%, Sm TGR block 2%, SARS PLP yeast 1% and Pf growth 48h -7%.
For Cn1c(=O)c(C(=O)CCl)c(N)n(Cc2ccccc2)c1=O the results were Pf growth 96h inconclusive, Sm TGR block 7.1µM*, SARS PLP yeast -22% and Pf growth 48h -27%.
`CC1=C(C(=O)Nc2ccccc2)C2(CCCCC2)C(C#N)=C(S)N1` gave Pf growth 96h 10µM*, Sm TGR block -27% and SARS PLP yeast 8%.
